Compound activity (PubChem)
S-ASM inh = Inhibitors of Secretory Acid Sphingomyelinase (S-ASM): qHTS | placental ASM, HMU-PC fluorogenic substrate, 60 min | Potency, µM (series often up to 57.5 µM), inactives show top-dose activity change, negative = inhibition, most hits filed as inhibitors | actives 0.006% (n = 340,000) | AID 504937, 2011; further: potency means the concentration at half of the fitted maximal effect
Target sequence (P17405 47-631 limits assumed): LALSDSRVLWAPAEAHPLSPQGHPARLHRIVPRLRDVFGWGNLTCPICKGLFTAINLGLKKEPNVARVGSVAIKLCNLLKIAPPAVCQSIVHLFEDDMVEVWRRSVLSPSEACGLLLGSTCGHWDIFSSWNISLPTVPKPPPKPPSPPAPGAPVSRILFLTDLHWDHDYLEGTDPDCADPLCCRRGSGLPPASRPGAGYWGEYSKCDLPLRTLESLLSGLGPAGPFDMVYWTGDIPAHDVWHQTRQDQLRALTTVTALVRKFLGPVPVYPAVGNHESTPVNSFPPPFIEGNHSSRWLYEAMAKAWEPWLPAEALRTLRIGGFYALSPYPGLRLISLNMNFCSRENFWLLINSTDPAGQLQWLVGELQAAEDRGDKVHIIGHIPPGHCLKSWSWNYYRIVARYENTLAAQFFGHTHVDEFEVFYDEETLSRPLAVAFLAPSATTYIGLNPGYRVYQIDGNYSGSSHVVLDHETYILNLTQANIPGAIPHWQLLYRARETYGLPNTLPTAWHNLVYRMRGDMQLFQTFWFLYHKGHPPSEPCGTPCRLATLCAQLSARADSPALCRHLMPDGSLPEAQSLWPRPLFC
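HMU-PC0 cleavage (9 uM final) by human placental ASM, 60 min at 37 °C following 10 min compound exposure at RT; stopped at pH 10, fluorescence Ex 386/Em 447 nm.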
TDP1 cell noCPT = qHTS for Inhibitors of human tyrosyl-DNA phosphodiesterase 1 (TDP1): qHTS in cells in absence of CPT. DT40 Tdp1-/- hTDP1 cells, no CPT, ATP luminescence, 48 h. Potency, µM (series often up to 46.2 µM), for inactives: at the highest dose activity change, negative = growth inhibition, most hits filed as inhibitors. actives 15% (n = 420,000); further: potency means the concentration at half of the fitted maximal effect; on the % scale 0 is the no-effect control and ±100 the full control effect; nearly all actives have a fitted effect of over 55% in size
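Chicken DT40 Tdp1-/- cells complemented with human TDP1, screened without camptothecin (DMSO vehicle only), 400 cells/well. Compounds pin-transferred, cells incubated at 37 °C for at least 48 hr. Growth read as ATP-dependent luminescence (CellTiter-Glo, 30 min at RT).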
TGFb inhibitor = qHTS for Inhibitors of TGF-b | HepG2 CAGA-GFP TGF-b/SMAD3 reporter, GFP fluorescence, 18 h; TGF-beta stimulated, 500 pg/mL final | Potency, µM (doses to about 46.1 µM), inactives show at the top dose activity, negative = inhibition, hits mostly inhibitors | actives 1.2% (n = 410,000); further: potency means the concentration at half of the fitted maximal effect; on the % scale 0 is the no-effect control and ±100 the full control effect; nearly all actives have a fitted effect of over 65% in size
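HEPG2 CAGA-GFP reporter cells (1000/well, DMEM with 1% FBS) received compounds, then recombinant TGF-beta at 500 pg/mL final for 18 hours at 37 degrees C. Per-cell GFP summed per well was normalised to unstimulated and stimulated DMSO controls before curve fitting.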
IL-1B inflam inh = qHTS for Inhibitors of Inflammasome Signaling: IL-1-beta AlphaLISA Primary Screen | THP-1 LPS/ATP IL-1B secretion, AlphaLISA, 16 h; stronger effect = lower value | activity change, % at 57.5 µM | actives 4.7% (n = 360,000); in the data active means activity change below about -50%; inconclusive means mostly about -30% to -49%; further: on the % scale 0 is the no-effect control and ±100 the full control effect
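THP-1 cells pretreated 1 hr with compounds (up to 57.5 uM final), then stimulated with LPS (250 ng/mL final) plus ATP (1.25 mM final); secreted IL-1B measured by AlphaLISA after 16 hr, decreased signal indicating inhibition.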
DT40 TDP1 CPT = qHTS for Inhibitors of human tyrosyl-DNA phosphodiesterase 1 (TDP1): qHTS in cells in presence of CPT. chicken DT40 Tdp1-/-;hTDP1 cells + 20 nM CPT, ATP luminescence, 48 h. AID 686979, 2013. Potency, µM (titrated, usually from 46.2 µM), inactives show top-dose activity change, negative = growth inhibition, hits mostly inhibitors. actives 12% (n = 420,000); further: potency means the concentration at half of the fitted maximal effect; on the % scale 0 is the no-effect control and ±100 the full control effect; nearly all actives have a fitted effect of over 55% in size
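Chicken DT40 Tdp1-/- cells complemented with human TDP1, 400 cells/well, exposed to compounds plus 20 nM camptothecin for at least 48 h at 37 C; viability read as ATP content by CellTiter-Glo luminescence.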
HepG2 tox = qHTS for Inhibitors of TGF-b: Cytotox Counterscreen; AID 588856, 2011; Potency, µM (highest dose often 46.1 µM), for the others: at the highest dose activity change, negative = cytotoxicity, usual class: cytotoxic; HepG2 CAGA-GFP viability, ATP luminescence, 18 h; actives 0.76% (n = 410,000); further: potency means the concentration at half of the fitted maximal effect
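CellTiter-Glo luminescence gave cytotoxicity after 18 hours at 37 degrees C. The cells were HepG2 CAGA-GFP in 1% FBS DMEM, stimulated with 500 pg/mL TGF-beta after compound addition. %Activity was normalised to no-cell wells (complete cell-killing) and DMSO (no toxicity), and curves were fitted and classified.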
An asterisk follows results filed as active; i = inactive; ? = inconclusive; / = not tested or not shown; [ ] = remark or other dose. The list is not random: actives were taken first. Their share in the collection is about 19%. Unless noted, the call rests on the fitted dose curve; in most records, active means well fitted curve in the direction sought with a large enough effect; inconclusive means small, poorly fitted or top-dose-only effect, or another doubt; inactive means no such curve, though single readings can be large; an effect the other way counts as inactive or inconclusive.

SMILES | S-ASM inh | TDP1 cell noCPT | TGFb inhibitor | IL-1B inflam inh | DT40 TDP1 CPT | HepG2 tox
C=Cc1ccc(Cn2c(C(=O)O)c(CNC3CCCCC3)c3ccc(OC)cc32)cc1 | / | 20.6µM* | -14.5% | / | 20.6µM* | -10.9%
CC(C)c1nc(CN2CCCCC2)cc(=O)[nH]1 | 2.4% | -8.1% | -21.3% | -8.8 | -0.4% | 7.3%
COc1ccccc1CNCCSc1nnnn1C | / | -13.7% | -2.5% | / | 2.6% | -3.1%
CCOc1ccc(CCNC(=O)COC(=O)Cn2nc(C)c([N+](=O)[O-])c2C)cc1OCC | -1.5% | 3.5% | -1.9% | 8.6 | -5.6% | -11.1%
Cn1c(CCC(=O)OCC(=O)NCc2ccc3c(c2)OCO3)nc(=O)c2ccccc21 | 1.4% | 0.8% | -0.3% | 3.6 | -1.4% | 3.7%
COc1ccc(NC(=O)CN2C(=O)CCc3cc(S(=O)(=O)N4CCOCC4)ccc32)cc1Cl | / | -19.8% | -28.7% | / | -27.5% | -20.4%
Cc1ccc(C(C)C)cc1OCC(=O)NC1CCCCCCC1 | 3.0% | ? | ? | -57.4* | 18.4µM* | -31.2%
Cc1ncc2c(c1CNC(=O)c1ccc3c(c1)OCO3)CCN(C(=O)c1noc3c1CCCC3)C2 | / | -11.8% | / | / | -0.4%[9.04 µM] | /
Cc1ccc(S(=O)Cc2nc(-c3ccc(C(=O)NC(C)c4ccccc4)cc3)oc2C)cc1 (configuration not stated) | / | 14.6µM* | 6.5% | / | ? | -2.9%
COc1cccc(CNc2nc3cc(-c4ccccc4C)sc3c(=O)n2C)c1OC | / | 23.1µM* | ? | ? | 14.6µM* | -20.9%
Cc1cc(OCCCCCNCCO)ccc1Cl | 1.3% | 16.4µM* | 17.0% | -17.7 | 14.6µM* | -47.0%
CCC1CN(CCNC(=O)c2ccc(C#CC(C)(C)O)cc2)Cc2cc(OC)ccc2O1 (configuration not stated) | / | ? | / | / | 4.1%[9.04 µM] | /
COc1cccc(CN2CCC2(C)C(=O)Nc2ccc(Cl)c(Cl)c2)c1F (configuration not stated) | / | ? | -30.4% | -2.8 | 20.6µM* | -12.6%
COc1ccc(NC(=O)c2cccc(N3C(=O)C4C5C=CC(C6CC56)C4C3=O)c2)cc1 (configuration not stated) | -3.4% | 20.6µM* | -20.5% | 0.0 | ? | -1.9%
CC(C)NC(=O)Nc1ccc2c(c1)C(=O)N([C@@H](C)CO)C[C@@H](C)[C@H](CN(C)Cc1ccccc1)OCCCC[C@H](C)O2 | / | ? | 27.7% | -11.9 | -18.6% | 48.3%
O=C(N/N=C(\CC(=O)c1cccs1)C(F)(F)F)c1ccncc1 | -9.8% | -3.2% | 9.0% | / | 35.5% | -13.3%
CC(C)CNC(=S)N1CCC(C(=O)c2ccc(Cl)cc2)CC1 | / | ? | -16.5% | -21.3 | 10.3µM* | 0.2%
CCc1nc2ccc(C(=O)N3CCN(c4ccc(Cl)cc4)CC3)cc2nc1CC | ? | ? | -13.0% | -15.4 | ? | -15.8%
C[C@@H]1NC(=O)N[C@@H]1CCCCCC(=O)O | -0.6% | -12.1% | 9.1% | -102.1* | -13.5% | 0.2%
O=C1CC(c2ccccc2)CC(=NCCO)/C1=C(\O)CCCN1C(=O)c2ccccc2C1=O (configuration not stated) | -2.7% | ? | 4.7% | 60.2 | -0.5% | 0.1%
Cc1cc([N+](=O)[O-])nn1Cc1noc(C(=O)NCCCn2ccnc2)n1 | -0.5% | -7.4% | 7.8% | 9.3 | 2.2% | 0.3%
CCN(CC)CCCNC(=O)c1cc(-c2ccc3c(c2)OCO3)on1 | -1.0% | -10.3% | -11.6% | -2.4 | 0.4% | 0.7%
CCc1ccc(/C=C/C(=O)c2ccc(S(=O)(=O)N(C)C)cc2)cc1 | -6.3% | ? | ? | ? | ? | -2.6%
N#Cc1c(N)n(CCNC(=O)c2ccccc2)c2nc3ccccc3nc12 | i | -8.3% | 3.7% | -9.4 | -18.8% | 0.8%
CCOP(=O)(c1ccccc1)c1nc(-c2ccccc2C)oc1N1CCCCC1 (configuration not stated) | 7.7% | 13µM* | ? | ? | 13µM* | -114.2%
SMILES | S-ASM inh | TDP1 cell noCPT | TGFb inhibitor | IL-1B inflam inh | DT40 TDP1 CPT | HepG2 tox
O=C1C2=C(Nc3ccccc3SC2c2c(F)cccc2Cl)c2ccccc21 (configuration not stated) | / | ? | -27.7% | / | 14.6µM* | -5.0%
O=S(=O)(/N=C(/Sc1ccccc1)c1ccccc1)c1ccc(Cl)cc1 | / | 15.8µM* | -1.4% | / | ? | -7.1%
COc1ccc(CCN2CC(C(=O)NCc3cn(C)nc3C)CCC2=O)cc1 (configuration not stated) | / | 6.7% | -13.1% | -5.0 | 3.2% | 6.0%
COC(=O)c1ccc(NC(=O)CN2CCN(S(=O)(=O)c3cc(Cl)ccc3OC)CC2)cc1 | -7.5% | 16.4µM* | 11.2% | 16.7 | ? | 13.9%
CC1CC(C)CN(C(=O)C2CCN(S(=O)(=O)c3ccc4c(c3)CC(C)N4C(=O)C3CC3)CC2)C1 (configuration not stated) | -0.7% | ? | -11.0% | ? | 16.4µM* | -24.6%
CNC(=O)CCc1nc(-c2ccc(C(C)(C)C)cc2)no1 | 4.8% | 13µM* | -2.9% | 0.0 | ? | 1.5%
COc1cc(N/C(N)=N/c2nc(C)cc(C)n2)cc(OC)c1 | -3.2% | 20.6µM* | 0.8% | 0.2 | 16.4µM* | -38.6%
c1cnc2nc(-c3ccc4c(c3)OCO4)cn2c1 | 266.4% | ? | 23.7% | -18.6 | -13.4% | -4.7%
COc1ccc(N2CCN(C(=O)CCC(=O)N3Cc4ccccc4Oc4ncccc43)CC2)cc1 | -9.7% | ? | -10.5% | -13.1 | 5.5% | -7.6%
COc1ccc2c(CNCc3ccco3)c(C(=O)O)n(Cc3cccc(F)c3)c2c1 | / | ? | -19.9% | / | -3.4% | -28.1%
COc1ccc(C2=CC(c3cc(OC)c(OC)c(OC)c3)NC(=S)N2)cc1 (configuration not stated) | 12.4% | ? | -15.4% | 5.9 | ? | -61.7%
COc1cnc(-c2ccccn2)nc1Oc1ccccc1 | -1.3% | 0.461µM* | -8.0% | 14.9 | 0.461µM* | -5.4%
